# According to PubChem BioAssay AID588398 (Broad Institute, 2011):
# About 110 (9.2%) of roughly 1,200 compounds were called active. About 8% were inconclusive and are not listed. The list is a sample of the results. Measured potencies and affinities stand elsewhere. Values without a mark were called inactive.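 The calls were made as follows: active = pathway reporter half-maximal dose under half the control reporter's, or control reporter unaffected while pathway reporter is inhibited; inconclusive = either signal flat at 30 to 70% inhibition or poorly fitted; inactive = the rest.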
# Test: LMP1 TES1 pathway selectivity over dsRED control – imaging, HEK293T, dual-color eGFP/dsRED, cherry-picks, selectivity assay for LMP1 NF-kB inhibitor project, dose response (AID 588398);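 also: 0% = median of neutral control wells and -100% = median of MG132 positive control wells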
# Conditions: 48 h; HEK293T Tet-On dsRED counter-screen channel, at 19.5 µM (top of the series); activity change, negative = inhibition: at the top concentration
row,Compound,"activity change, negative = inhibition"
1,CC1CCN(CCOc2ccc(C(=O)c3ccccc3)cc2)CC1,36.3%
2,CCC(C)[C@H](NC(=O)NCc1cccnc1)C(=O)OC (stereo partly drawn),4.65%
3,CCOc1ccc(Nc2ncnc3ccc([N+](=O)[O-])cc23)cc1,-42.1%
4,Cc1cc(C(=O)COc2cccnc2[N+](=O)[O-])c(C)n1-c1ccccc1F,-11.3%
5,O=C1CCCCC1Sc1nnc(-c2ccc3c(c2)OCO3)o1 (stereo not drawn),4.25%
6,C=CCn1c(=O)/c(=C/c2ccc(Cl)cc2)s/c1=C(\C#N)c1nnc2n1CCCCC2,-6.95%
7,Cc1ccc(OCC(=O)NNC(=S)NC(=O)C2CCCCC2)c(C)c1,10.5%
8,Cc1cc(NC(=O)c2ccc(C)s2)n(-c2nc3ccccc3[nH]2)n1,55.5%
9,COc1ccc(OC)c(NC(=O)COC(=O)COc2ccc(Nc3ccccc3)cc2)c1,-1.56%
10,C(=Cc1cnc2ccccc2n1)c1ccc2c(c1)OCO2,7.85%
11,CCOc1ccc(NC(=O)c2ccc(N3CC4CC(C3)c3cccc(=O)n3C4)c(NC(=O)c3cccnc3)c2)cc1 (stereo not drawn),21.6%
12,COc1ccc(N2C(=O)C(Cl)=C(NCc3ccccc3)C2=O)cc1,-1.67%
13,CCOc1ccccc1/C=C/c1onc(C)c1S(=O)(=O)N1CCC(C(=O)N(CC)CC)CC1,-12.9%
14,Cc1ccc(S(=O)(=O)N2CCN(C(=O)COC(=O)COc3ccc(Cl)cc3)CC2)c(C)c1,-2.22%
15,CCOC(=O)N1CCC(NC(=O)C2CCCN(Cc3nc(-c4cccc(Cl)c4)oc3C)C2)CC1 (stereo not drawn),6.91%
16,COc1ccc(S(=O)(=O)N2CCCCCC2)cc1C(=O)OCc1cccc(OC)c1OC,0.989%
17,Fc1cccc(Cl)c1/C=N/n1c(-c2cccnc2)n[nH]c1=S,10.6%
18,CC(=O)c1cccc(NC(=O)Nc2ccc(C(=O)N3CCOCC3)cc2)c1,-34.4%
19,O=C(c1ccccc1Br)N1CCN(Cc2ccc3c(c2)OCO3)CC1,-23.1%
20,CC(=O)NC(c1ccc(Cl)cc1)c1ccc2cccnc2c1O (stereo not drawn),-97.4%
21,CCC(=O)NC(c1ccc(Cl)cc1Cl)c1ccc2cccnc2c1O (stereo not drawn),-96.5%
22,Cc1ccc2[nH]c3c(c2c1)CCCC3NC(=O)CCl (stereo not drawn),-99.7%
23,Cc1cccc(-n2c(O)c(C=Nc3c(C)n(C)n(-c4ccccc4)c3=O)c3ccccc3c2=O)n1,13.3%

row,Compound,"activity change, negative = inhibition"
1,CC(=O)OC1CCC2(C)C(CCC3C4CC=C(C(C)=O)C4(C)OC(=O)CC32)C1 (stereo not drawn),-18.4%
2,O=C1NC(=O)/C(=C\c2ccc(OCc3cccc(C(=O)O)c3)c(Cl)c2)N1,19.6%
3,CN1CCN(C(=O)C2=C[C@@H](C(C)(C)C)C[C@@H](OCc3ccc(CO)cc3)O2)CC1,0.267%
4,COc1ccc(N2CCN(CCNC(=O)CCCn3c(=O)[nH]c4cc(Cl)ccc4c3=O)CC2)cc1,0.649%
5,CCn1c2ccccc2c2cc(/C=N/NC(=O)c3ccncc3)ccc21,-99%
6,CCn1c(SC(C)C)nnc1-c1c[nH]c2ccccc12,5.13%
7,CCn1c2ccccc2c2cc(/C=N/NC(=O)c3cc(O)cc(O)c3)ccc21,"-72.5% [HEK293T LMP1 TES1-eGFP reporter, at 6.8 µM]"
8,CC1CC(C)C(=O)C(C(CC2CC(=O)NC(=O)C2)OC(=O)CC(=O)c2ccccc2)C1 (stereo not drawn),-83.3%
9,COc1cc(C(c2sc3nc(C)nn3c2O)N2CCc3ccccc3C2)cc(OC)c1OC (stereo not drawn),23.8%
10,CCOc1ccccc1NC(=O)Cn1c(=O)sc2ccccc21,-18.1%
11,O=C(NC(c1ccc(Cl)cc1)c1cc(Cl)c2cccnc2c1O)c1cccnc1 (stereo not drawn),-5.67%
12,CCOc1cc(Br)cc(/C=N/NC(=O)c2cccnc2)c1O,7.87%
13,Cc1cc(N2CCOCC2)c2c(N)c(Br)cc(C)c2n1,-92.6%
14,CC1CC(C)CN(S(=O)(=O)c2ccc(NC(=O)CCN3C(=O)C4CC=CCC4C3=O)cc2)C1 (stereo not drawn),-14%
15,CCN(CC)S(=O)(=O)c1cccc(-n2c(O)c(C=Nc3ccccc3C(=O)O)c3ccccc3c2=O)c1,13.8%
16,Cc1ccc(CN2C(=O)CCC2C(=O)NCCCN2CCC(C)CC2)cc1 (stereo not drawn),8.48%
17,Cn1cc(SCC(=O)NCC2CCCO2)c2ccccc21 (stereo not drawn),7.65%
18,O=Cc1ccc(-c2cccs2)s1,-98.5%
19,COc1ccc(NC(=O)CCS(=O)(=O)c2ccc3c(c2)CCN3C(C)=O)cc1,6.17%
20,C=CCn1c(C)c(C(C)=O)c(N2CCN(C(c3ccccc3)c3ccccc3)CC2)nc1=S,-16.5%
21,O=C(N/N=C/c1cccs1)c1n[nH]c2c1CCCC2,10.9%
22,COc1cc2oc(=O)cc(-c3ccc(-c4ccc(N(C)C)cc4)cc3)c2c(OC)c1OC,56.6%
23,COc1ccc(C=Cc2ccc3ccccc3n2)c(OC)c1,10.7%

row,Compound,"activity change, negative = inhibition"
1,COc1ccc(C(=O)NCCNc2nc3cc(C)c(C)cc3cc2C)cc1,14%
2,O=C(c1sc2cc([N+](=O)[O-])ccc2c1Cl)N1CCOCC1,-12.8%
3,O=C(N/N=C/c1sc2ccccc2c1O)c1cccc2ccccc12,-97.3%
4,COc1cccc(C(=O)CC(=O)C(=O)Nc2ccc(C)cc2Cl)c1,4.92%
5,COc1ccc(NC2=NCC(Cc3ccc(Br)cc3)S2)cc1 (stereo not drawn),57.7%
6,O=C(O)c1ccc(C=NNC(=O)c2cccc3ccccc23)cc1,-1.92%
7,O=C(N/N=C/c1ccc(O)cc1O)c1ccc(CN2C(=O)c3cccc4cccc2c34)cc1,-69.9%
8,O=c1oc2ccccc2c(O)c1/C=N/c1ccccn1,-2.45%
9,Cc1nnc(NC(=O)CSc2nnc(Cc3cccn3C)n2CCc2ccccc2)s1,-2.3%
10,Cc1cccc(/C=N/NC(=O)CNc2cccc3ccccc23)n1,3.88%
11,COc1ccc(O)c(/C=N/NC(=O)c2ccc(OCc3cccc(Br)c3)cc2)c1,22.7%
12,CCOc1ccc(OCc2cccc(C(=O)N3CCCC3)c2)cc1,31.9%
13,O=C(O)c1c2c(nc3ccccc13)/C(=C/c1ccc(O)cc1)CC2,-0.558%
14,O=[N+]([O-])c1ccc(O)c(/C=N/Nc2ncnc3c2cnn3-c2ccccc2)c1,0.818%
15,COc1cccc(/C=N/Nc2ncnc(Cl)c2N)c1O,-99.6%
16,O=C(/C=C/Nc1cccc(C(F)(F)F)c1)C(F)(F)F,9.44%
17,Cc1ccc(C(=O)Nc2ccc3ncccc3c2)cc1,-2.36%
18,CSc1ccccc1OCc1cc(C(=O)N2CCC[C@H]2C(N)=O)no1,18.8%
19,Cc1nnc(SCC(=O)N2CCC(c3noc4ccc(F)cc34)CC2)s1,-92.2%
20,NC(=O)c1sc2nc3c(c(-c4cccs4)c2c1N)CCCCC3,-17.8%
21,O=C1c2ccccc2C(O)N1Cc1ccccc1 (stereo not drawn),5.47%
22,S=C1SCN(Cc2ccccc2)CN1Cc1ccco1,12.6%
